# Sampled rows, rich in hits. Any-hit rate of the full collection: about 2.9%.
# A549 tox = counter-screen for Nrf2 inhibitors: cytotoxicity in A549 cells; A549 ARE-Fluc cells, CellTiter-Fluor viability, 18-24 h; Potency, µM (doses to about 46 µM), inactives show at the highest dose activity change, negative = cytotoxicity, most hits filed as inhibitors; 390,000 compounds, 0.16% hits; AID 504648; also: % is scaled to controls: 0 for no effect and ±100 for the full control effect
#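 Cytotoxicity counterscreen: CellTiter-Fluor fluorescence was measured in A549 ARE_Fluc cells after 18-24 h of compound exposure in a concentration series. The subsequent BugLite luminescent read reports ARE-luciferase activity.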
# Nrf2 ARE act = activates Nrf2 signaling. AREc32 ARE-luciferase reporter (MCF7-derived line), luminescence, 24 h. Potency, µM (titrated, usually from 46.1 µM), for inactives: at the highest dose activation, hits mostly activators. 410,000 compounds, 0.31% hits; also: % of control where 0% means no effect; nearly all actives have a fitted effect of over 65% in size
#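 Luciferase luminescence (Steady-Glo, 30 min at room temperature) served as the read-out of ARE activation in AREc32 cells treated with compounds for 24 hr at 37 deg C.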
# Nrf2 block = inhibitors of Nrf2 signaling; A549 ARE-Fluc reporter, luciferase luminescence, 18-24 h; Potency, µM (series often up to 46 µM), inactives show at the top dose activity change, negative = inhibition, actives largely listed as inhibitors; 360,000 compounds, 2.1% hits; AID 504444; also: % is scaled to controls: 0 for no effect and ±100 for the full control effect; nearly all actives have a fitted effect of over 60% in size
#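 A549 ARE_Fluc cells (5000/well, 5% FBS OPTI-MEM) pre-incubated 2 h, then treated with compounds 18-24 h at 37C/5% CO2 in concentration-response. CellTiter-Fluor viability read first; BugLite luciferase luminescence after 15 min at room temperature gives Nrf2 activity.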
# ATXN2 expr inh = inhibitors of ATXN2 expression. Potency, µM (series often up to 57 µM), for the others: at the highest dose activity change, negative = inhibition, hits mostly inhibitors. HEK-293 ATXN2-luciferase reporter, luminescence, 24 h. 360,000 compounds, 0.72% hits; also: % is scaled to controls: 0 for no effect and ±100 for the full control effect; nearly all actives have a fitted effect of over 55% in size
#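 ATXN2-luciferase reporter cells (luciferase flanked by upstream and downstream ATXN2 gene portions) were treated 24 h at 37 °C with compounds at up to 57 uM. SteadyGlo luminescence gave expression; GF-AFC fluorescence gave viability.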
# S2 tox = cell viability loss in ATXN counter-screen. S2 cells (HEK-293 line with an ATXN2-luciferase reporter) viability, CellTiter-Fluor protease fluorescence, 24 h. Potency, µM (doses to about 56.7 µM), hits mostly cytotoxic. 400,000 compounds, 0.49% hits. AID 651635; also: nearly all actives have a fitted effect of over 40% in size
# Numbers without * were called inactive; i = inactive; ? = inconclusive; nt = no result shown; [ ] = remark or other dose. Calls follow the shape of the dose curve; as a rule, active = well fitted curve in the direction sought with a large enough effect; inconclusive = small, poorly fitted or top-dose-only effect, or another doubt; inactive = no such curve, though single readings can be large; an effect the other way counts as inactive or inconclusive. Potency is read from the fitted curve at half-maximal effect.
SMILES,A549 tox,Nrf2 ARE act,Nrf2 block,ATXN2 expr inh,S2 tox
COc1ccccc1CN1CCNC(=O)C1CC(=O)NCCCN1CCCC1=O (stereo not drawn),0.7%,-0.8%,5.1%,-5.1%,i
CC(C)CCN(CCC(C)C)C(=O)Cc1c(O)c2ccccc2[nH]c1=O,1.3%,-0.9%,-0.2%,nt,i
CC(=O)Nc1ncc(N=Nc2cccc(C(F)(F)F)c2)s1,11.6µM*,?,-18.6%,-10.9%,?
O=C(CN1c2ccccc2Sc2ccccc21)NNC(=O)Nc1ccc(Cl)cc1,?,7.7%,18.4µM*,-31.4%,i
Cc1cc(Cl)ccc1NS(=O)(=O)c1ccc2c(c1)CC(C)N2C(=O)C1CCC1 (stereo not drawn),-2.5%,2.0%,20.6µM*,-28.3%,i
COc1ccc(OCC(=O)NNC(=O)Nc2cccc(Cl)c2)cc1,-0.8%,-0.6%,-2.4%,-5.7%,i
Cc1ccc(Nc2nc(C(=O)NCc3ccco3)cs2)cc1,nt,13.8%,9.2µM*,11.8%,i
COc1ccc(N2CCN(C(=O)CCc3ccc(S(=O)(=O)NCC(C)C)cc3)CC2)cc1,-23.8%,2.8%,25.9µM*,-21.0%,i
O=C(Nc1ccc(S(=O)(=O)N2CCOCC2)cc1)c1ccc(S(=O)(=O)N2CCOCC2)cc1,7.5%,0.1%,?,2.5%,i
O=C(Nc1cccnc1)c1ccccc1NS(=O)(=O)c1ccc(F)cc1,-18.3%,-0.2%,?,?,i
Cc1cccnc1NC(=S)NC(=O)c1cccs1,-2.6%,10µM*,?,112.8%,i
S=C(Nc1ccc(Br)cc1Cl)N1CCCC1,-3.8%,0.1%,?,59.5%,?
CN1/C(=C/C=C(C#N)C#N)C(C)(C)c2ccccc21,-1.2%,-0.1%,0.2%,13.1%[11.3 µM],i
CC(C)(C)C(=O)Nc1ccccc1C(=O)N1CCCC1,2.7%,-0.8%,-8.0%,6.5%,i
CCn1c(N2CCN(C(=O)NC3CCCCC3)CC2)nc2ccccc21,-2.8%,-0.4%,?,-3.1%,?
Cc1cccn2c(=O)c(C=O)c(N3CCN(c4ccc(F)cc4)CC3)nc12,-9.9%,5.9%,16.4µM*,-35.4%,?
O=C(c1ccc(N2CCN(C(=O)c3ccccc3Br)CC2)cc1)c1cccc(F)c1,-22.4%,0.3%,20.6µM*,?,i
OCC1OC(n2cnc3c(NCc4ccccc4O)ncnc32)C(O)C1O (stereo not drawn),-15.4%,?,18.4µM*,?,?
CCOc1cc(CNc2ccc(O)cc2)cc(Br)c1OCc1ccccc1F,-14.1%,?,?,?,?
CC(C)n1cnc2c(Nc3cccc(Cl)c3)nc(NCCCO)nc21,?,-4.5%,?,-33.8%,?
Cc1ccc(C(=O)N[C@@H](C)CN2C3=NC[C@H](C(C)C)N3C[C@H]2Cc2ccc(O)cc2)cc1Br,-13.8%,-4.2%,-2.8%,?,?
CN1CCN(CC(=O)N2N=C(c3cccs3)CC2c2ccco2)CC1 (stereo not drawn),-3.9%,0.4%,1.4%,-1.8%,i
CC(C)n1c(NCCc2ccccc2)nc2c1c(=O)n(C)c(=O)n2C,-4.6%,-0.2%,13µM*,-21.4%,i
Nc1nc(-c2ccccn2)nc(N)c1Cc1ccc(Cl)cc1Cl,?,6.5%,6.51µM*,?,i
O=C(Nc1nc(-c2cccs2)c(C(=O)C(F)(F)F)s1)c1ccco1,2.0%,7.8%,?,-5.4%,i
SMILES,A549 tox,Nrf2 ARE act,Nrf2 block,ATXN2 expr inh,S2 tox
CC(=O)Oc1ccc(N(C(C)=O)S(=O)(=O)c2cccs2)c2ccccc12,-11.9%,-1.8%,5.4%,25.1µM*,?
COc1ccc(S(=O)(=O)NC(=O)C2(C)CCN2C(=O)Cc2ccccc2)cc1OC (stereo not drawn),nt,-0.5%[9.22 µM],nt,0.4%,i
CN1C(=O)c2ccc(C(=O)Nc3ccc4c(c3)OCO4)cc2C1=O,1.2%,-0.3%,?,29.9%,i
CN(C)S(=O)(=O)c1ccc(Cl)c(NC(=O)COC(=O)CN2C(=O)C3CCCCC3C2=O)c1 (stereo not drawn),0.1%,0.1%,-6.3%,-5.4%,i
CCOc1ccc(OCc2ccc(C(=O)N/N=C(\C)c3ccccn3)cc2)cc1,?,12.5%,?,2.82µM*,?
O=C(/C=C/c1ccc(Cl)cc1)c1ccc([N+](=O)[O-])o1,-17.5%,24.2%,-20.1%,?,11.2µM*
Cc1cccc(NC(=O)C(=O)NNC(=O)c2ccc(C(C)(C)C)cc2)c1,6.51µM*,2.3%,?,13.6%,i
COc1ccccc1NC(=O)CSc1nnc(C)n1CCc1ccccc1,-3.3%,-0.5%,19.8%,-1.7%,i
Cn1c(NCc2ccco2)nc2c1c(=O)n(Cc1ccc(Cl)cc1Cl)c(=O)n2C,-13.4%,2.1%,18.4µM*,-12.7%,i
O/N=C/c1ccc2cccc(OCc3ccccc3)c2n1,3.9%,?,-3.9%,-2.5%,i
COc1ccc(CNC(=O)c2cccc(N3CCCS3(=O)=O)c2)cc1,7.9%,-0.7%,-5.2%,-19.4%,i
O=c1oc2cc(OCc3c(F)cccc3Cl)ccc2cc1-c1ccccn1,-0.9%,3.7%,4.9%,23.0%,i
Cc1cccc(Cn2cc(/C=C/[N+](=O)[O-])c3ccccc32)c1,nt,-3.1%,16.4µM*,-77.0%,?
CCc1cc(=O)oc2cc(OC(C)C(=O)NCC(O)c3ccccc3)c(Cl)cc12 (stereo not drawn),-1.0%,1.5%,-3.2%,14.3%,i
CC(Oc1ccccc1)C(=O)Nc1nc(-c2ccccn2)cs1 (stereo not drawn),?,2.8%,?,?,?
CS(=O)(=O)c1ccc2nc(NC(=O)C3CC3)sc2c1,0.1%,1.5%,6.3%,nt,i
COc1ccc(N2CCN(C(=O)c3ccc(COc4ccc([N+](=O)[O-])cc4)o3)CC2)cc1,-18.5%,0.3%,23.1µM*,?,?
CC(C)(C)OC(=O)N1CCC(C(=O)Nc2cccc(C(=O)NCCCc3ccccc3)c2)CC1,-6.3%,4.9%,23.1µM*,-23.7%,?
COc1cc(C2CC(=O)N(Cc3ccc(F)cc3)c3ccccc3S2)cc(OC)c1OC (stereo not drawn),-20.4%,-2.5%,16.4µM*,?,nt
CN(C)CCCN(C(=O)CCc1ccccc1)c1nc2ccc(Br)cc2s1,2.5%,-2.1%,-26.2%,25.1µM*,?
O=C(c1ccc(Cl)cc1)N1CCN(c2ccnc3cc(Cl)ccc23)CC1,?,2.5%,20.6µM*,?,i
CCn1c(=O)n(CC)c2cc(S(=O)(=O)N3CCc4ccccc43)ccc21,6.3%,3.8%,?,?,i
Cc1cccc(Cn2nnc3c2C(=O)c2ccccc2C3=O)c1,?,0.1%,20.6µM*,nt,nt
CC(=O)c1ccccc1OCc1ccc(S(=O)(=O)Cc2ccccc2)cc1,-5.3%,2.8%,20.6µM*,-30.7%,?
Cn1ncc2c(O/N=C(\N)c3ccc(C(C)(C)C)cc3)ncnc21,16.4µM*,-1.8%,18.4µM*,?,nt
Cc1cc(/C=C2\SC(=S)NC2=O)c(C)n1-c1cccc(O)c1,?,5.1%,12.1%,73.8%,?

# Assay outcomes as filed in PubChem BioAssay.
